Inconclusive results are not listed. A number with no mark means an inactive call. Calls of active or inactive are those of the source. Calls come from the whole dose curve; as a rule, active = well fitted inhibition curve with a large enough effect in the signal ratio in the repeat runs (not every such curve was filed as active); inconclusive = weak or mixed curves, or effect the other way; inactive = no such curve, though single readings can be large or run the other way; the % refers to the signal ratio. Positions of bridges follow the written chain, without caps; N, C: chain ends. Non-standard residues stand in square brackets, D forms with d. Residues, ends and D or L forms follow the SMILES beside them. Orn = NCCC[C@H](N)C(=O)O; Mpa = O=C(O)CCS
Molecular target: Glucocorticoid receptor (Homo sapiens) (UniProt P04150)
Sequence (P04150 whole entry, looked up): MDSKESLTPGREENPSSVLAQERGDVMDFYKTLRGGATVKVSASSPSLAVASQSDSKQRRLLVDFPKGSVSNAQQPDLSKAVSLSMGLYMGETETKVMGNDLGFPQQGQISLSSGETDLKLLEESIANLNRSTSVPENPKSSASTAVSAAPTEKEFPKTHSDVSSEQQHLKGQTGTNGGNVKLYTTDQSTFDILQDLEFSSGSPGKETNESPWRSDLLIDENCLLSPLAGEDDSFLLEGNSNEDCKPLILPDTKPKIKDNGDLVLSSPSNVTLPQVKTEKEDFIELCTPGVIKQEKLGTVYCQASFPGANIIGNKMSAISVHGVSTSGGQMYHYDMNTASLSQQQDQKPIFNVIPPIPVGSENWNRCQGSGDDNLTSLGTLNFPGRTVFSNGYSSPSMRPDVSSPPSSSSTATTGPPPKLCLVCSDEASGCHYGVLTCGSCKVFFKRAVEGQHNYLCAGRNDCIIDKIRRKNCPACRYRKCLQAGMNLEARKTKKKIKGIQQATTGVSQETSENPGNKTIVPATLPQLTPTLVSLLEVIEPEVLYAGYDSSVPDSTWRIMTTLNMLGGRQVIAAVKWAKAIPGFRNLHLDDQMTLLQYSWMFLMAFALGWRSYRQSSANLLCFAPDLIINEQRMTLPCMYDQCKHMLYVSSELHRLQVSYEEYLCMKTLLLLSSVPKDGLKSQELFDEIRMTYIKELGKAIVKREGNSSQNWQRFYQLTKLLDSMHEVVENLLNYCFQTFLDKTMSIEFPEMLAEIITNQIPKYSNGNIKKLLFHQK
Test: qHTS assay to identify small molecule antagonists of the glucocorticoid receptor (GR) signaling pathway (AID 720692)
Conditions: GR-bla HeLa, beta-lactamase FRET ratio, dexamethasone-stimulated, 18 h; series mostly up to 58.5 µM; activity change, negative = inhibition: at the top concentration
Source text: U.S. Tox21 Program National Center for Advancing Translational Sciences [NCATS] NIH Chemical Genomics Center [NCGC] U.S. Environmental Protection Agency [EPA] National Institutes of Environmental Health Sciences [NIEHS] National Toxicology Program [NTP] U.S. Food and Drug Administration [FDA] Tox21 Assay Overview: The Glucocorticoid receptor (GR) is one of the members of the nuclear receptor family of ligand-dependent transcription factors. GR plays a critical role in carbohydrate, protein and lipid metabolisms and programmed cell death. CellSensor GR-bla HeLa cell line (Invitrogen) contains a beta-lactamase reporter gene under the control of the glucocorticoid response element stably integrated into HeLa cells, a cervical cancer cell line that expresses glucocorticoid receptor. The activation of the reporter gene under culture conditions can be detected by fluorescence intensity. This cell line has been used to screen the Tox21 10K compound library and to identify the compounds that inhibit the GR signaling.
Tox21 Assay Protocol Summary: The GR-bla HeLa cells were dispensed at 1500 cells/5 ul/well in 1536-well black wall/clear bottom plates using a Multidrop Combi (ThermoFisher Scientific, Waltham, MA) dispenser. After the assay plates were incubated at a 37 C/5% CO2 incubator for 4 hours, 23 nL of compounds dissolved in DMSO, positive controls or DMSO only was transferred to the assay plate by a pintool station (Kalypsys, San Diego, CA), followed by addition of 1 uL of dexamethasone (5 nM, final concentration in the well). The plates were incubated at 37 C for 18 hours. After 1 uL of LiveBLAzerTM B/G FRET substrate was added using a Flying Reagent Dispenser (Aurora Discovery, San Diego, CA), the plates were incubated at room temperature for 2 hours, and fluorescence intensity was measured by an Envision plate reader (PerkinElmer, Shelton, CT).
% is set by controls: 0 for no effect and ±100 for the full control effect; potency is the fitted concentration of half-maximal effect.

Row | SMILES | activity change, negative = inhibition | Potency
1 | CCN(CC)CCOC(=O)c1ccc(N)cc1Cl | -8.58% | –
2 | O=C(Nc1ccc(O)cc1)c1ccccc1O | 5.78% | –
3 | CCN(CC)Cc1cc(Nc2ccnc3cc(Cl)ccc23)ccc1O | 19% [at 27 µM] | –
4 | Cc1cc(Nc2ccccc2C(=O)O)ccc1Cl | 12.7% | –
5 | C=C[C@]1(C)C[C@@H](OC(=O)CSC(C)(C)CNC(=O)[C@H](N)C(C)C)[C@]2(C)[C@H](C)CC[C@]3(CCC(=O)[C@H]32)[C@@H](C)[C@@H]1O | -23.3% | –
6 | CS(=O)(=O)OCC(O)C(O)COS(C)(=O)=O (stereo not given) | 7.16% | –
7 | CCOc1ccc(C[C@H]2NC(=O)CCSSC[C@@H](C(=O)N3CCC[C@H]3C(=O)N[C@@H](CCCN)C(=O)NCC(N)=O)NC(=O)[C@H](CC(N)=O)NC(=O)[C@H]([C@@H](C)O)NC(=O)[C@H]([C@@H](C)CC)NC2=O)cc1 ([Mpa][dY](Et)ITNCP[Orn]G-NH2; disulfide 1-6) | -14.8% | –
8 | CCCCCCCCCCCCCCCCCCOP(=O)([O-])OC1CC[N+](C)(C)CC1 | -6.79% [at 27 µM] | –
9 | C/C(=C(\CCOC(=O)c1ccccc1)SS/C(CCOC(=O)c1ccccc1)=C(/C)N(C=O)Cc1cnc(C)nc1N)N(C=O)Cc1cnc(C)nc1N | -0.838% | –
10 | COc1ccc(C2(C#N)CCC(C(=O)O)CC2)cc1OC1CCCC1 (stereo not given) | 23.6% | –
11 | CCOC(=O)COc1ccc2c(C)c(CCN(CC)CC)c(=O)oc2c1 | -6.48% | –
12 | Cn1nnnc1SCC1=C(C(=O)O)N2C(=O)[C@@H](NC(=O)[C@H](O)c3ccccc3)[C@H]2SC1 | -0.486% [at 27 µM] | –
13 | O=C(O[C@H]1CN2CCC1CC2)N1CCc2ccccc2[C@@H]1c1ccccc1 | 9.37% | –
14 | Cc1cccc(C)c1Nc1ncccc1C(=O)O | -3.24% | –
15 | CC1CCC(NC(=O)N(CCCl)N=O)CC1 (stereo not given) | 10.7% | –
16 | Cc1nc(NS(=O)(=O)c2ccc(N)cc2)nc(C)c1Br | -3.77% | –
17 | O=C(O)c1cc2ccccc2c(Cc2c(O)c(C(=O)O)cc3ccccc23)c1O | -3.75% | –
18 | Cc1ccc(/C(=C\CN2CCCC2)c2cccc(/C=C/C(=O)O)n2)cc1 | -11.3% | –
19 | Nc1ccn(C[C@@H](CO)OCP(=O)(O)O)c(=O)n1 | -0.814% | –
20 | Nc1ncnc2c1ncn2CCOCP(=O)(O)O | -0.67% | –

Row | SMILES | activity change, negative = inhibition | Potency
21 | C=CCSSSCC=C | 12.6% | –
22 | CCCCCCCCCCCCCCCCSCC(COC)COP(=O)([O-])OCC[N+](C)(C)C (stereo not given) | – | 23.9 µM (active)
23 | CNc1cc(OC)c(C(=O)N[C@H]2CCN(Cc3ccccc3)[C@H]2C)cc1Cl | 0.388% | –
24 | CCC(=O)NS(=O)(=O)c1ccc(-c2c(-c3ccccc3)noc2C)cc1 | -3.82% | –
25 | NCCCC[C@H](NC(=O)[C@@H]1CCCN1C(=O)[C@@H]1CSSC[C@H](N)C(=O)N[C@@H](Cc2ccccc2)C(=O)N[C@@H](Cc2ccccc2)C(=O)N[C@@H](CCC(N)=O)C(=O)N[C@@H](CC(N)=O)C(=O)N1)C(=O)NCC(N)=O | 0.907% | –
26 | OC[C@@H](O)C(O)[C@H](O)CO | -0.0374% | –
27 | C[C@@H]1C/C=C/C=C/C=C/C=C/[C@H](O[C@@H]2O[C@H](C)[C@@H](O)[C@H](N)[C@@H]2O)C[C@@H]2O[C@](O)(C[C@@H](O)C[C@H]3O[C@@H]3/C=C/C(=O)O1)C[C@H](O)[C@H]2C(=O)O | 11% | –
28 | CC(C)C[C@H](NC(=O)[C@@H](Cc1c[nH]c2ccccc12)NC(=O)[C@H](Cc1ccc(O)cc1)NC(=O)[C@H](CO)NC(=O)[C@H](Cc1c[nH]c2ccccc12)NC(=O)[C@H](Cc1cnc[nH]1)NC(=O)[C@@H]1CCC(=O)N1)C(=O)N[C@@H](CCCN=C(N)N)C(=O)N1CCC[C@@H]1C(=O)NCC(N)=O | 15.3% | –
29 | CC(C)CN(C[C@@H](O)[C@H](Cc1ccccc1)NC(=O)O[C@H]1CO[C@H]2OCC[C@H]21)S(=O)(=O)c1ccc(N)cc1 | -4.4% | –
30 | O=C1N=C2SCCN2C(=O)C1Cc1ccc(Cl)cc1 (stereo not given) | 15% | –
31 | CN1CCN2c3ncccc3Cc3ccccc3C2C1 (stereo not given) | 10.6% | –
32 | CO/N=C(\C(=O)N[C@@H]1C(=O)N2C(C(=O)O)=C(CSc3nnnn3C)CS[C@H]12)c1csc(N)n1 | 4.86% | –
33 | CC(C)=CCC/C(C)=C/C=C/C(C)=C/C=C/C(C)=C/C=C/C=C(C)/C=C/C=C(C)/C=C/C=C(\C)CCC=C(C)C | 2.55% | –
34 | C[C@@H](O)[C@H]1C(=O)N2C(C(=O)[O-])=C(SC3Cn4cnc[n+]4C3)[C@H](C)[C@H]12 (stereo not given in full) | -9.78% | –
35 | Cc1cccc(C)c1NC(=O)NC1=CCCN1C | -0.381% | –
36 | CCC(C)(C)OC(=O)N[C@@H](Cc1c[nH]c2ccccc12)C(=O)N[C@@H](CCSC)C(=O)N[C@@H](CC(=O)O)C(=O)N[C@@H](Cc1ccccc1)C(N)=O | -20% | –
37 | Cc1onc(-c2ccccc2)c1C(=O)N[C@@H]1C(=O)N2[C@@H]1SC(C)(C)[C@@H]2C(=O)O | -9.43% | –
38 | CC(C)[C@H](N)C(=O)OCC(CO)OCn1cnc2c(=O)[nH]c(N)nc21 (stereo not given in full) | -14.4% | –
39 | CCCCC(O)c1ccccc1 (stereo not given) | -1.92% | –
40 | CO/N=C(\C(=O)N[C@@H]1C(=O)N2C(C(=O)OCOC(=O)C(C)(C)C)=C(/C=C\c3scnc3C)CS[C@H]12)c1csc(N)n1 | -2.3% | –

Reference: PubChem BioAssay (Tox21)
